Unmarked numbers belong to inactive results. Records with an inconclusive call do not appear. Where a call stands in place of a potency, no number is given. Calls of active or inactive are those of the source. Calls follow the shape of the dose curve; as a rule, active = well fitted curve in the direction sought with a large enough effect in the repeat runs; inconclusive = weak or mixed curves; inactive = no such curve, though single readings can be large; an effect the other way counts as inactive or inconclusive.
Assays:
[1] = Human pregnane X receptor (PXR) small molecule agonists, qHTS cell viability counter screen (AID 1346977); also: nearly all actives have a fitted effect of over 50% in size; also: potency is read from the fitted curve at half-maximal effect
Method in brief: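 Cytotoxicity counter screen run in the same wells as the PXR luciferase assay, using PXR-Luc HepG2 cells in charcoal-stripped serum medium. Viability: CellTiter-Fluor fluorescence after 24hr compound treatment.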

[2] = Caspase-3/7 induction in HepG2 cells by small molecules, qHTS assay (AID 1346978); also: nearly all actives have a fitted effect of over 15% in size
Method in brief: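 Wild-type HepG2 cells (2,000/well) were settled 5 h at 37 C, 5% CO2, then exposed to compounds in DMSO for 17 h. Caspase-3/7 activity was read by luminescence 30 min after adding Caspase-Glo 3/7 reagent at room temperature.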

[3] = Caspase-3/7 induction in CHO-K1 cells by small molecules, qHTS cell viability counter screen (AID 1346979); also: nearly all actives have a fitted effect of over 35% in size; also: potency is read from the fitted curve at half-maximal effect
Method in brief: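 Cytotoxicity counter screen run in parallel with the caspase-3/7 assay: CHO-K1 cells, 16hr compound treatment at 37C, then CellTiter-Fluor for 1hr before fluorescence reading.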

[4] = Caspase-3/7 induction in CHO-K1 cells by small molecules, qHTS assay (AID 1346980); also: nearly all actives have a fitted effect of over 15% in size
Method in brief: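 Wild-type cells were seeded at 1,500 per well and settled 5 hr at 37 C, 5% CO2, then exposed to DMSO-dissolved compounds for 17 hr. Caspase-Glo 3/7 reagent was added, and luminescence was read after 30min at room temperature.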

[5] = Caspase-3/7 induction in HepG2 cells by small molecules, qHTS cell viability counter screen (AID 1346981); also: nearly all actives have a fitted effect of over 30% in size; also: potency is read from the fitted curve at half-maximal effect
Method in brief: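 Cell viability is measured as a cytotoxicity counter screen alongside the Caspase-Glo 3/7 readout in identical wells. Wild-type HepG2 cells are treated with test compounds for 16 hr at 37 C before CellTiter-Fluor addition and a 1-hr incubation.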

[6] = target: Nuclear receptor subfamily 1 group I member 2 (Homo sapiens) (UniProt O75469); test: Human pregnane X receptor (PXR) small molecule agonists, qHTS assay (AID 1346982); also: nearly all actives have a fitted effect of over 35% in size; also: potency is read from the fitted curve at half-maximal effect
Nuclear receptor subfamily 1 group I member 2 (Homo sapiens), sequence (O75469 whole entry, looked up): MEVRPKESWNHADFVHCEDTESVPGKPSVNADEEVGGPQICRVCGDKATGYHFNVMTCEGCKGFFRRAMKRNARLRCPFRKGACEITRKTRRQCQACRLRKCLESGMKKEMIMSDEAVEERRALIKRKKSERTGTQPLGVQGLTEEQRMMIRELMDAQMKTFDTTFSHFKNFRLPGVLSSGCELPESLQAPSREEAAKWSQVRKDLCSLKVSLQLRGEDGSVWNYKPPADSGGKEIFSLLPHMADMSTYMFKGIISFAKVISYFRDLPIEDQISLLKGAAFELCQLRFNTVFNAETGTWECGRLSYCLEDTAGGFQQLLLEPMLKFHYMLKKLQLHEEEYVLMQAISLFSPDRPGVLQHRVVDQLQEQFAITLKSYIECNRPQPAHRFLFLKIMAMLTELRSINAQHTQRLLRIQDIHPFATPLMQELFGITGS
Method in brief: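 Cells: HepG2 stably carrying PXR-Luc. Medium held 5% charcoal-stripped FBS. Compounds in DMSO added after 5 hr plating, incubated 24 hr, then luminescence quantified with ONE-Glo.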

[7] = target: Nuclear receptor subfamily 1 group I member 2 (Rattus norvegicus) (UniProt Q9R1A7); test: Rat pregnane X receptor (rPXR) activation by small molecules, qHTS assay (AID 1346983); details: rPXR luciferase reporter cells, One-Glo luminescence, 24 h; max activation: hits give high values; also: nearly all actives have a fitted effect of over 20% in size
Nuclear receptor subfamily 1 group I member 2 (Rattus norvegicus), sequence (Q9R1A7 whole entry, looked up): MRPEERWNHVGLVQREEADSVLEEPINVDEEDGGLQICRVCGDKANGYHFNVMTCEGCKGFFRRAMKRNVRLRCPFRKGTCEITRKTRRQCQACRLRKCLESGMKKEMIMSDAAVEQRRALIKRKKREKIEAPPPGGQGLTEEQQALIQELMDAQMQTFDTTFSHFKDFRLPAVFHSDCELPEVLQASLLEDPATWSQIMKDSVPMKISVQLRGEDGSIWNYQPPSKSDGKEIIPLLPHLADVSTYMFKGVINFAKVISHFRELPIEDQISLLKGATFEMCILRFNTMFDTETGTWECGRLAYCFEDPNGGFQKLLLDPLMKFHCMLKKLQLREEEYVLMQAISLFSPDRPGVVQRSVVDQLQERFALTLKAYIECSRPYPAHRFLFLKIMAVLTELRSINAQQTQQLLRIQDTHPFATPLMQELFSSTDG
Method in brief: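 Cell-based rPXR luciferase reporter assay, 2,000 cells per well, rested 5hr at 37 C before compound addition in DMSO, then 24 hr at 37 C. One-Glo reagent was added and luminescence read after 30 min at room temperature.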

[8] = target: Nuclear receptor subfamily 1 group I member 2 (Homo sapiens) (UniProt O75469); test: CYP3A4 induction through human pregnane X receptor (PXR) by small molecules, qHTS assay (AID 1346984); also: nearly all actives have a fitted effect of over 40% in size
Method in brief: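 Quantitative HTS in DPX-2 cells, i.e. HepG2 transfected with PXR response element and CYP3A4-promoter luciferase. Compounds in DMSO incubated 24hr at 37C; then P450-Glo CYP3A4 substrate, 3uM final, 3hr; One-Glo luminescence.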

[9] = target: Cytochrome P450 2D6 (Homo sapiens) (UniProt P10635); test: Cytochrome P450 Family 2 Subfamily D Member 6 (CYP2D6) small molecule antagonists: luciferase reporter qHTS assay (AID 1671196); also: nearly all actives have a fitted effect of over 50% in size; also: potency is read from the fitted curve at half-maximal effect
Cytochrome P450 2D6 (Homo sapiens), sequence (P10635 whole entry, looked up): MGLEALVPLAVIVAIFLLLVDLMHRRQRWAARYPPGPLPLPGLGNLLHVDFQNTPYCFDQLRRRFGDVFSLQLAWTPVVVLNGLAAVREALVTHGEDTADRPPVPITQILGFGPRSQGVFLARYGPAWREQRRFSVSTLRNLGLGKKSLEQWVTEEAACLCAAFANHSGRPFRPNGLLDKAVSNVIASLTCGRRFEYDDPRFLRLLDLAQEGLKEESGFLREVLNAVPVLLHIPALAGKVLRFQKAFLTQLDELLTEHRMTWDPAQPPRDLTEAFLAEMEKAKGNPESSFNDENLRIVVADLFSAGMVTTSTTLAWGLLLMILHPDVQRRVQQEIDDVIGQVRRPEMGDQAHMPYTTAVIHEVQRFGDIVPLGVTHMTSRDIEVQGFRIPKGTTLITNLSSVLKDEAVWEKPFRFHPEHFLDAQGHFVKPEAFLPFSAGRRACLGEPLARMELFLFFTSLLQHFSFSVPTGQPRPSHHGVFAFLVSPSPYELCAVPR
Method in brief: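 Enzyme and proluciferin substrate were first combined with test chemical for 10 min at room temperature. Adding NADPH regeneration solution started a 1 h reaction, stopped with luciferin detection reagent and read by luminescence 20 min later.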

[10] = target: Nuclear receptor subfamily 1 group I member 2 (Homo sapiens) (UniProt O75469); test: Human pregnane X receptor (PXR) activation by small molecules, qHTS assay (AID 1346985); also: nearly all actives have a fitted effect of over 40% in size
Method in brief: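 DPX-2 cells (HepG2 co-transfected with a PXR response element and a CYP3A4-promoter luciferase construct) were seeded at 2,000 per well, rested 5 hr at 37C, then exposed to DMSO-dissolved compounds for 24 hr. Activation was read as luciferase luminescence.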

Compound: CCCCN1C[C@H](O)[C@@H](O)[C@H](O)[C@H]1CO
- Potency [1]: inactive
- Potency [2]: inactive
- Potency [3]: inactive
- outcome [4]: inactive
- Potency [5]: inactive
- Potency [6]: inactive
- max activation [7]: -1.78%
- Potency [8]: inactive
- Potency [9]: inactive

Compound: Cc1c(C(=O)NCCO)[n+](=O)c2ccccc2n1[O-]
- Potency [1]: inactive
- Potency [2]: inactive
- Potency [3]: inactive
- outcome [4]: inactive
- Potency [5]: inactive
- Potency [6]: inactive
- max activation [7]: -3.05%
- Potency [8]: inactive
- Potency [9]: inactive

Compound: NCCCN1CCN(CCCN)CC1
- Potency [1]: inactive
- Potency [2]: inactive
- Potency [3]: inactive
- outcome [4]: inactive
- Potency [5]: inactive

Compound: Cc1cn([C@@H]2O[C@H](CO)[C@@H](O)[C@@H]2F)c(=O)[nH]c1=O
- Potency [1]: inactive
- Potency [2]: inactive
- Potency [3]: inactive
- outcome [4]: inactive
- Potency [5]: inactive
- Potency [6]: inactive
- Potency [9]: inactive

Compound: COC(=O)/C=C(/C)N
- Potency [1]: inactive
- Potency [2]: inactive
- Potency [3]: inactive
- outcome [4]: inactive
- Potency [5]: inactive
- Potency [6]: inactive
- Potency [9]: inactive

Compound: CCCN(CCC)C(=O)C(CCC(=O)O)NC(=O)c1ccccc1 (stereo not drawn)
- Potency [1]: inactive
- Potency [2]: inactive
- Potency [3]: inactive
- outcome [4]: inactive
- Potency [5]: inactive
- Potency [6]: inactive
- max activation [7]: 0.444%
- Potency [8]: inactive
- Potency [9]: inactive

Compound: O=CCCc1ccccc1
- Potency [1]: inactive
- Potency [2]: inactive
- Potency [3]: inactive
- outcome [4]: inactive

Compound: COc1ccccc1OCC(O)COC(N)=O (stereo not drawn)
- Potency [1]: inactive
- Potency [2]: inactive
- Potency [3]: inactive
- outcome [4]: inactive
- Potency [5]: inactive
- Potency [6]: inactive
- max activation [7]: 0.101%
- Potency [8]: inactive
- Potency [9]: inactive

Compound: C1CCOC1
- Potency [1]: inactive
- Potency [2]: inactive
- Potency [3]: inactive
- outcome [4]: inactive
- Potency [5]: inactive

Compound: CCCNC(C)(C)COC(=O)c1ccccc1
- Potency [1]: inactive
- Potency [2]: inactive
- Potency [3]: inactive
- outcome [4]: inactive
- Potency [5]: inactive

Compound: NC/C=C/C(=O)O
- Potency [1]: inactive
- Potency [2]: inactive
- Potency [3]: inactive
- outcome [4]: inactive
- Potency [5]: inactive
- Potency [6]: inactive
- max activation [7]: -4.44%
- Potency [8]: inactive
- Potency [9]: inactive

Compound: CCCNC(C)C(=O)Nc1c(C)csc1C(=O)OC (stereo not drawn)
- Potency [1]: inactive
- Potency [2]: inactive
- Potency [3]: inactive
- outcome [4]: inactive
- Potency [5]: inactive
- Potency [6]: inactive
- max activation [7]: -1.55%
- Potency [8]: inactive
- Potency [9]: inactive

Compound: C=CCc1cc(OC)c(O)c(C(=O)NCCO)c1
- Potency [1]: inactive
- Potency [2]: inactive
- Potency [3]: inactive
- outcome [4]: inactive
- Potency [5]: inactive
- Potency [6]: inactive
- max activation [7]: -0.885%
- Potency [8]: inactive

Compound: CCOC(=O)C1CC(=O)C(=C(O)C2CC2)C(=O)C1 (stereo not drawn)
- Potency [1]: inactive
- Potency [2]: inactive
- Potency [3]: inactive
- outcome [4]: inactive
- Potency [5]: inactive
- Potency [6]: inactive
- Potency [9]: inactive

Compound: Oc1ccccc1F
- Potency [1]: inactive
- Potency [2]: inactive
- Potency [3]: inactive
- outcome [4]: inactive
- Potency [5]: inactive
- Potency [6]: inactive
- Potency [9]: inactive

Compound: Cc1nnc(SCC2=C(C(=O)O)N3C(=O)[C@@H](NC(=O)Cn4cnnn4)[C@H]3SC2)s1
- Potency [1]: inactive
- Potency [2]: inactive
- Potency [3]: inactive
- outcome [4]: inactive
- Potency [5]: inactive
- Potency [6]: inactive
- max activation [7]: -4.1%
- Potency [8]: inactive
- Potency [10]: inactive
- Potency [9]: inactive

Compound: CCN[C@H]1CN(CCCOC)S(=O)(=O)c2sc(S(N)(=O)=O)cc21
- Potency [1]: inactive
- Potency [2]: inactive
- Potency [3]: inactive
- outcome [4]: inactive
- Potency [5]: inactive
- Potency [6]: inactive
- max activation [7]: -3.62%
- Potency [8]: inactive
- Potency [9]: inactive

Compound: CC(C)(C)C1CCCCC1=O (stereo not drawn)
- Potency [1]: inactive
- Potency [2]: inactive
- Potency [3]: inactive
- outcome [4]: inactive
- Potency [5]: inactive
- Potency [6]: inactive
- Potency [9]: inactive

Compound: CCCCCCC
- Potency [1]: inactive
- Potency [2]: inactive
- Potency [3]: inactive
- outcome [4]: inactive
- Potency [5]: inactive
- Potency [6]: inactive
- Potency [9]: inactive

Compound: CCc1nnc(NS(=O)(=O)c2ccc(N)cc2)s1
- Potency [1]: inactive
- Potency [2]: inactive
- Potency [3]: inactive
- outcome [4]: inactive
- Potency [5]: inactive
- Potency [6]: inactive
- max activation [7]: -2.73%
- Potency [8]: inactive
- Potency [10]: inactive
- Potency [9]: inactive

Compound: Cc1ccc([N+](=O)[O-])cc1Cl
- Potency [1]: inactive
- Potency [2]: inactive
- Potency [3]: inactive
- outcome [4]: inactive
- Potency [5]: inactive
- Potency [6]: 61.9 µM (active)
- Potency [9]: inactive

Compound: CC1=NN(c2cc(Cl)c(S(=O)(=O)O)cc2Cl)C(=O)C1N=Nc1ccc(S(=O)(=O)O)cc1 (stereo not drawn)
- Potency [1]: 54.5 µM (active)
- Potency [2]: inactive
- Potency [3]: 54.5 µM (active)
- outcome [4]: inactive
- Potency [5]: 48.6 µM (active)
- Potency [6]: inactive
- Potency [9]: inactive

Compound: CCCOCCC
- Potency [1]: inactive
- Potency [2]: inactive
- Potency [3]: inactive
- outcome [4]: inactive
- Potency [5]: inactive
- Potency [6]: inactive
- Potency [9]: inactive

Compound: COc1ccccc1N1CCN(CCCNc2cc(=O)n(C)c(=O)n2C)CC1
- Potency [1]: inactive
- Potency [2]: inactive
- Potency [3]: inactive
- outcome [4]: inactive
- Potency [5]: inactive
- Potency [6]: inactive
- max activation [7]: -1.3%
- Potency [8]: inactive
- Potency [9]: 11 µM (active)

Compound: CC(C)CCCCCCc1ccc(OCCOCCO)cc1
- Potency [1]: inactive
- Potency [2]: inactive
- Potency [3]: inactive
- outcome [4]: inactive
- Potency [5]: inactive
- Potency [6]: 97.2 µM (active)
- Potency [9]: inactive

Compound: CN1CCN(c2c(F)cc3c(=O)c(C(=O)O)cn(CCF)c3c2F)CC1
- Potency [1]: inactive
- Potency [2]: inactive
- Potency [3]: inactive
- outcome [4]: inactive
- Potency [5]: inactive
- Potency [6]: inactive
- max activation [7]: -0.524%
- Potency [8]: inactive
- Potency [9]: inactive
